# Screening data (PubChem)
# ATXN2 expr inh: ATXN2 expression inhibition | HEK-293 ATXN2-luciferase reporter, luminescence, 24 h | Potency, µM (doses to about 57 µM), inactives show at the highest dose activity change, negative = inhibition, usual class: inhibitors | 360,000 tested, 0.72% active | AID 1745845; note: % is set by controls: 0 for no effect and ±100 for the full control effect; nearly all actives have a fitted effect of over 55% in size
#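 ATXN2-luciferase reporter cells (luciferase flanked by upstream and downstream ATXN2 gene portions) were treated 24 h at 37 °C with compounds at up to 57 uM. SteadyGlo luminescence gave expression; GF-AFC fluorescence gave viability.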
# Nrf2 block: inhibitors of Nrf2 signaling; A549 ARE-Fluc reporter, luciferase luminescence, 18-24 h; Potency, µM (top dose mostly 46 µM), for inactives: at the top dose activity change, negative = inhibition, most hits filed as inhibitors; 360,000 tested, 2.1% active; AID 504444; note: % is set by controls: 0 for no effect and ±100 for the full control effect; nearly all actives have a fitted effect of over 60% in size
#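 Nrf2 function is reported as luminescence of an ARE-controlled luciferase in A549 cells. Compounds were tested at several concentrations, and a CellTiter-Fluor read on the same wells flagged cytotoxicity.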
# TGFb inhibitor: TGF-b pathway inhibition | AID 588855 | HepG2 CAGA-GFP TGF-b/SMAD3 reporter, GFP fluorescence, 18 h; TGF-beta stimulated, 500 pg/mL final | 410,000 tested, 1.2% active | Potency, µM (highest dose often 46.1 µM), inactives show at the highest dose activity, negative = inhibition, most hits filed as inhibitors; note: % is set by controls: 0 for no effect and ±100 for the full control effect; nearly all actives have a fitted effect of over 65% in size
#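 Per well, imaged GFP fluorescence of HEPG2 CAGA-GFP cells gives the signal; cells get compound, then TGF-beta (500 pg/mL final), 18 h at 37 degrees C; %Activity versus -TGF-beta and +DMSO controls.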
# S2 tox: cell viability loss in ATXN counter-screen. S2 cells (HEK-293 line with an ATXN2-luciferase reporter) viability, CellTiter-Fluor protease fluorescence, 24 h. Potency, µM (doses to about 56.7 µM), actives largely listed as cytotoxic. 400,000 tested, 0.49% active. AID 651635; note: nearly all actives have a fitted effect of over 40% in size
# HepG2 viability: counter-screen for TGF-b inhibitors: cytotoxicity in HepG2 cells; HepG2 CAGA-GFP viability, ATP luminescence, 18 h; Potency, µM (highest dose often 46.1 µM), for inactives: at the top dose activity change, negative = cytotoxicity, actives largely listed as cytotoxic; 410,000 tested, 0.76% active
#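 CellTiter-Glo luminescence gave cytotoxicity after 18 hours at 37 degrees C. The cells were HepG2 CAGA-GFP in 1% FBS DMEM, stimulated with 500 pg/mL TGF-beta after compound addition. %Activity was normalised to no-cell wells (complete cell-killing) and DMSO (no toxicity), and curves were fitted and classified.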
# A549 viability: A549 cytotoxicity, counter-screen for Nrf2 inhibitors | A549 ARE-Fluc cells, CellTiter-Fluor viability, 18-24 h | Potency, µM (series often up to 46 µM), inactives show at the top dose activity change, negative = cytotoxicity, most hits filed as inhibitors | 390,000 tested, 0.16% active | AID 504648; note: % is set by controls: 0 for no effect and ±100 for the full control effect
#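 A549 ARE_Fluc cells in 5% FBS OPTI-MEM were exposed to compounds in concentration-response for 18-24 h at 37 deg C. Viability was read by CellTiter-Fluor fluorescence (Ex 405/Em 525) after 30 min, before the luciferase read.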
# * = called active by the depositor; i = inactive; u = inconclusive; x = no result shown; ! = not active in a repeat. In the library only some 3.8% were active in any assay of this set; here they are far more common. Calls come from the whole dose curve; as a rule, active = well fitted curve in the direction sought with a large enough effect; inconclusive = small, poorly fitted or top-dose-only effect, or another doubt; inactive = no such curve, though single readings can be large; an effect the other way counts as inactive or inconclusive. Potency is the fitted concentration of half-maximal effect.
SMILES,ATXN2 expr inh,Nrf2 block,TGFb inhibitor,S2 tox,HepG2 viability,A549 viability
Nc1c(SCCC(=O)O)ccc2c1C(=O)c1ccccc1C2=O,-20%,-20%,-2%,u,-33%,u
CCN(CC)CCNC(=O)c1ccc2c(=O)n3nc(Nc4ccccc4OC)sc3nc2c1,16µM*,u,u,u,-75%,15µM*
FC(F)Sc1ccc(-n2c(-c3ccc(Cl)cc3)c[n+]3c2CCC3)cc1,x,15%,2%,i,-13%,9%
COc1cccc(C(=O)NCC(c2ccc(N(C)C)cc2)N2CCc3ccccc32)c1 (stereo unspecified),x,x,-31%,x,-40%,u
c1ccc(CNc2c(-c3cccc(SC4CCCCC4)c3)nc3ccccn23)cc1,-1%,u,u,u,-61%,-2%
Clc1ccc(Cn2cc(/C=N/n3cnnc3)c3ccccc32)c(Cl)c1,-13%,x,u,i,-5%,1%
COc1ccc(-n2cc(-c3ccccc3)c3c(N4CCCC(C)C4)ncnc32)cc1 (stereo unspecified),x,x,10%,x,4%,-2%
CCOc1ccccc1-c1nc(-c2ccc(NC(=O)Cc3ccc(OC)cc3)cc2)no1,u,21µM*,-21%,u,-20%,-28%
C(=C\c1ccccc1)/CN1CCN(C(c2cccs2)c2nnnn2C2CCCC2)CC1 (stereo unspecified),-30%,x,u,u,-15%,x
CC(C)(C)CC(C)(C)N=C1Nc2ccccc2NC12C[C@H]1CCC(=O)N3CC[C@@H](C2)[C@@H]13 (stereo partly specified),-2%,2%,u,u,-46%,-11%
COc1ccc(NC(=O)COc2ccc3c(C)cc(=O)oc3c2)cc1S(=O)(=O)N1CCCCC1,-3%,u,-8%,i,-13%,-3%
CCNc1ccc(Br)cc(C(=O)/C=C/c2ccc(Cl)cc2)c1=O,22µM*,u,0%,x,-43%,u
COc1ccc(N(CC(=O)NC2CCCCC2)C(=O)CNC(=O)c2ccco2)cc1,-10%,3%,44%,i,7%,4%
Cc1ccnc(Nc2nc(-c3c(C)nc4sccn34)cs2)c1,x,21µM*,u,x,-59%,-12%
O=C(CCN1CCc2ccccc2C(c2ccccc2)C1)c1ccc2c(c1)OCCO2 (stereo unspecified),u,-21%,u,i,-110%,-1%
CN(C)S(=O)(=O)c1cccc(NC(=O)/C=C/c2ccc(S(=O)(=O)N3CCOCC3)cc2)c1,-16%,23µM*,-2%,i,0%,-4%
COc1ccc(Br)cc1C1C(C(=O)Nc2ccc(C)cc2C)=C(C)Nc2ncnn21 (stereo unspecified),-6%,-3%,-4%,i,-3%,1%
Cc1cnc2c(c1SCC(=O)Nc1ccc(F)cc1F)c(=O)n(C)c(=O)n2C,13%,x,0%,i,2%,-1%
CCc1ccc(CNC(=O)C2CCCN(S(=O)(=O)c3ccc4c(ccn4C)c3)C2)cc1 (stereo unspecified),-30%,x,u,u,-30%,0%
Cc1nc2cc(-c3ccc(Cl)cc3)nn2c(C)c1CCC(=O)NC(C)c1ccc2c(c1)OCCO2 (stereo unspecified),u,13µM*,u,u,-8%,-4%
CCN(CC)C(=O)[C@H]1CC(CC(=O)NC/C=C(\C)CCC=C(C)C)C(=O)N2CCc3c([nH]c4ccccc34)[C@]12C (stereo partly specified),u,u,16µM*,u,-104%,-23%
COc1ccc(/C=N/Nc2cc(C)nc3ccc(Br)cc23)cc1,u,u,11µM*,u,6.3µM*,u
O=C(O)c1cccc(NC2=C(Cl)C(=O)c3ccccc3C2=O)c1,u,u,u,25µM*,-86%,u
CS(=O)(=O)c1ccc(NC(=O)c2cccc(S(=O)(=O)N3CCN(Cc4ccccc4)CC3)c2)cc1,-1%,13µM*,u,u,-2%,-17%
CCOc1ccc2nc(NC(=O)c3ccccn3)sc2c1,25µM*,u,-9%,u,-32%,u
